# High-throughput results from PubChem BioAssay.
# DAX1 inh-1: blocks DAX1 repression of SF-1 activated StAR promoter; inhibition, % at 6.8 µM; 370,000 compounds, 1.1% hits; HEK293T StAR-luciferase reporter, SF-1/DAX-1 repression relief;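 active means inhibition above the mean over all tested compounds plus 3 SD, cut at about 3.6% in these data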;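 further: 0% = DAX-1 cells with DMSO and 100% = cells lacking DAX-1 with DMSO; higher inhibition means more luminescence from relief of DAX-1 repression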
# hcDAF12 agonist: activators of H. contortus DAF-12 nuclear receptor; 370,000 compounds, 1.4% hits; activation, % at 6.8 µM; HEK293 hcDAF-12 lit1-tk-luc reporter, luminescence; 0% DMSO, 100% Δ7-dafachronic acid; AID 652067;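 active means activation above the mean of all tested compounds plus 3 SD, cut at about 5.5% in these data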;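 further: 100% = response to 3 µM Δ7-dafachronic acid high control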
# ssDAF12 agonist: S. stercoralis DAF-12 activation, primary screen | activation, % at 6.8 µM | 370,000 compounds, 1% hits | HEK293 ssDAF-12/GRIP1 lit1-tk-luc reporter, luminescence; % of 3 µM dafachronic acid response;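 active means activation above the mean over all tested compounds plus 3 SD, cut at about 0.9% in these data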;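 further: 0% = DMSO-only wells and 100% = 3 µM delta7-dafachronic acid wells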
# DAX1 inh-2: inhibits human nuclear receptor DAX1; P51843; inhibition, % at 6.75 µM; 340,000 compounds, 0.99% hits; HEK293 Gal4-DAX1 luciferase reporter, luminescence;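 active means inhibition above the mean over all tested compounds plus 3 SD, cut at about 4.2% in these data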;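 further: 0% = DAX1-transfected cells with DMSO and 100% = empty-vector control cells with DMSO; inhibition shows as a rise in luminescence from relieved DAX1 repression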
# Target sequence (P51843 207-470 limits assumed): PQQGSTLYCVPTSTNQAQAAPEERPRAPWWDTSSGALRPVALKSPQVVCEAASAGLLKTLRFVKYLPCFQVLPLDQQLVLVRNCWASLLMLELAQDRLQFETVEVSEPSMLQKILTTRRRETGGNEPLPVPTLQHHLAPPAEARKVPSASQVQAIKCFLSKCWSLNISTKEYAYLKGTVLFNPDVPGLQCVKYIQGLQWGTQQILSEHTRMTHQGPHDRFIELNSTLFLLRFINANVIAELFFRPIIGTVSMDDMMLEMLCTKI
# hgDAF12 agonist: activates the H. glycines DAF-12 receptor ligand-binding domain. HEK293 GAL4-hgDAF12 UAS-luciferase reporter, agonist luminescence; normalized to butyrate control. 370,000 compounds, 1.8% hits. activation, % at 6.8 µM. AID 687014;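 active means activation above a cutoff set at the mean of all screened compounds plus 3 SD, cut at about 10% in these data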;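 further: 0% = DMSO wells and 100% = sodium butyrate wells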
# Starred values were filed as active, the others as inactive; / = not tested or not shown. Sampled rows, rich in hits. Any-hit rate of the full collection: about 4.1%.
SMILES,DAX1 inh-1,hcDAF12 agonist,ssDAF12 agonist,DAX1 inh-2,hgDAF12 agonist
c1ccc(-c2noc(CC3CCCCC3)n2)nc1,3.9*,5.4,-0.9,1.6,12.4*
O=C(NNc1nc2c(F)cccc2s1)c1cc(=O)c2ccccc2o1,1.0,6.2*,-0.4,-1.1,3.2
Cc1cccc(NC(=O)c2ccccc2O)c1C,0.1,4.8,-0.6,1.2,5.3
Cc1[nH]n(-c2ccccc2)c(=O)c1C(c1ccc(C(=O)O)cc1)c1c(C)[nH]n(-c2ccccc2)c1=O,0.3,1.6,2.1*,0.1,-4.7
O=C(Nc1ccc2c(c1)OCCO2)c1ccccn1,4.4*,2.9,-0.4,-5.4,5.8
O=C(O)CC(NC(=O)Cc1ccc([N+](=O)[O-])cc1)c1ccc2c(c1)OCO2 (stereo unspecified),0.1,-0.7,-0.4,4.4*,-0.7
N/C(=N\OC(=O)c1cc(Cl)ccc1Cl)c1cccnc1,0.4,6.3*,0.7,-0.5,2.0
Cc1cc(N2CCOCC2)n2ncc(-c3ccc(Cl)cc3)c2n1,-0.7,-1.2,-1.9,6.7*,-3.2
Cc1cccnc1CCNC(=O)CCc1nnc(CCc2ccccc2)o1,-0.7,0.8,-0.3,4.7*,0.8
S=C(Nc1cccnc1)N1CCc2ccccc21,0.1,6.4*,-0.3,0.4,1.6
Cn1c2ccccc2c(=O)c2c(=O)n(-c3ccc(F)cc3)c(-c3cccs3)nc21,0.1,-2.2,-0.9,2.8,-3.4
COc1cc(OC)c(C2=NOC(C(=O)N3CCN(C(=O)c4ccco4)CC3)C2)cc1Cl (stereo unspecified),0.0,-2.2,-1.9,-0.1,-0.7
C[C@@H]1CN([C@@H](C)CO)C(=O)CCCn2cc(nn2)CO[C@H]1CN(C)C(=O)NC1CCCCC1,0.9,0.2,-1.2,/,5.9
N#C/C(=C\c1ccc(N2CCOCC2)o1)C(=O)NCC1CCCO1 (stereo unspecified),0.4,-1.7,12.4*,-0.8,1.5
CC(C)CC(CCOCCO)NC(=O)OCc1ccccc1[N+](=O)[O-] (stereo unspecified),/,0.1,-1.1,/,1.2
Cc1c(C)c2ccc(OC(C)C(=O)N[C@@H](Cc3c[nH]c4ccccc34)C(=O)O)c(C)c2oc1=O (stereo partly specified),1.0,5.9*,-1.0,4.0,2.1
Cc1ccccc1C(=O)Nc1cccc(NC(=O)c2ccccc2[N+](=O)[O-])c1,0.4,-0.8,0.8,-1.0,1.2
O=C(NS(=O)(=O)c1cccc(F)c1)[C@H]1O[C@@H](n2ccc(=O)[nH]c2=O)[C@H](O)[C@@H]1O,-1.0,-0.8,-1.1,/,6.0
O=S1(=O)N[C@@H](Cc2ccccc2)COc2cccc(N3CCC[C@H]3CO)c21,4.1*,0.6,-1.2,/,0.9
COC(=O)C1=C(C)N(Cc2cccc(C(F)(F)F)c2)C(=NCc2ccc3c(c2)OCO3)NC1CCc1ccccc1 (stereo unspecified),1.1,-0.5,-1.0,/,-0.6
Cc1ccc(NC(=O)c2ccccc2F)c(NC(=O)c2ccccc2F)c1,-0.3,5.0,-0.3,7.6*,2.7
CC(=O)N1CCN2C(=O)C1CCCC(=O)c1cc(C3CCCCC3)ccc12 (stereo unspecified),0.7,-1.0,-0.5,4.3*,2.4
S=c1nc[nH]c2c1[nH]c1ccc(Cl)cc12,-1.0,-0.1,-0.2,5.1*,-4.7
N#C/C(=C/c1ccc(N2CCOCC2)o1)C(=O)Nc1ccccc1,3.2,5.9*,-0.2,1.1,11.2*
COCCOC(=O)C1=C(N)OC2=C(C(=O)CC(C)(C)C2)C1c1ccncc1 (stereo unspecified),0.0,-1.2,-1.6,5.3*,-1.2
SMILES,DAX1 inh-1,hcDAF12 agonist,ssDAF12 agonist,DAX1 inh-2,hgDAF12 agonist
CCOC(=O)C1=C(C(=O)OCC)C2N(Cc3ccc(C#N)cc3)c3ccccc3[C@@]23C[C@@H](C(=O)OC)N(S(=O)(=O)c2ccccc2C)C3=N1 (stereo partly specified),0.5,-2.0,-0.5,/,0.6
CCCCCCCCN1C(=O)[C@H](CC(=O)NCc2cccs2)C[C@@]2(C(=O)OC)CCCCC=C12,-1.0,-1.1,-0.2,/,1.7
Cc1cccc(NC(=S)NCc2ccc3c(c2)OCO3)c1,-0.6,0.1,-1.0,0.0,0.3
CCC(c1nc2ccccc2[nH]1)n1c(-c2ccc3cc[nH]c3c2)nc2ccccc21 (stereo unspecified),1.5,3.2,-0.2,/,5.3
COc1ccc(-c2[nH]ncc2CN2CCN(Cc3cccs3)CC2)cc1F,-0.1,0.4,-1.3,7.8*,-1.4
COc1ccc(/C=N/NC(=O)CN2CCCc3ccccc32)c(OC)c1,0.5,5.8*,0.2,-0.2,0.5
COc1ccccc1NS(=O)(=O)c1cccc(C(=O)NCC(c2ccco2)N2CCCC2)c1 (stereo unspecified),-2.4,-2.7,-1.8,-0.5,0.4
O=C1NC(=O)C2(CCCc3ccc([N+](=O)[O-])cc32)N1 (stereo unspecified),-0.6,-0.5,-1.4,-0.5,-0.1
O=c1oc2ccccc2cc1NCc1ccccc1O,1.3,2.1,0.2,4.2*,9.1
Cc1cc(Oc2cccnc2)ccc1NC(=O)Cc1c[nH]c2ccccc12,-0.8,3.8,-0.5,/,3.0
CC(=O)Nc1ccccc1P(=O)(c1ccccc1)c1ccccc1OC(C)=O (stereo unspecified),-0.4,-1.1,0.1,4.5*,-0.6
COc1ccc(NC(=O)/C(C#N)=C/c2ccc[nH]2)c(OC)c1,1.3,6.5*,0.2,0.5,3.6
CCOc1ccc(Cn2nnc(C(=O)Nc3cc(C)cc(C)c3)c2N)cc1,1.5,0.0,-0.9,3.6,-2.9
CCOC(=O)COn1c(=O)c(-c2cccs2)[n+]([O-])c2ccccc21,0.4,-0.4,-0.8,0.3,2.2
O=S1(=O)N[C@H](Cc2ccccc2)COc2cccc(N3CCC[C@H]3CO)c21,-0.3,0.2,-0.7,/,0.4
CC1(C)CC(N=c2cc(-c3ccccc3)oc3ccc(Cl)cc23)CC(C)(C)N1,0.3,-1.2,-1.2,5.9*,3.8
CC(=O)Nc1ccc(NC(=O)CCn2nnc3ccccc32)cc1,0.5,3.8,1.3*,-0.8,0.9
Cc1ccc(C(=O)Nc2nnc(-c3ccc(C(C)(C)C)cc3)s2)cc1,-0.2,0.5,-1.0,0.2,1.5
CCN(CC)CC(=O)Nc1ccc(-c2nc3cc(NC(=O)CN(CC)CC)ccc3o2)cc1,-1.3,0.6,1.0*,0.7,6.1
O=C(Nc1ccc(F)cc1)Nc1c(-c2ccc(F)cc2)nc2ncccn12,-0.3,1.0,1.8*,/,0.8
CC(=O)c1c(C)[nH]c(C(=O)Nc2nccs2)c1C,0.3,1.4,-1.0,0.3,12.0*
CN1CC[C@@H]2CN(S(=O)(=O)c3ccccc3)[C@H](c3ccccc3Br)C[C@@H]21,-0.3,-1.1,-0.2,/,-0.5
O=C(Nc1cccnc1Oc1ccc(Cl)cc1)c1cccc2ccccc12,0.2,0.6,-0.8,6.0*,-0.9
O=C(NC(=S)NC1CCC(O)CC1)c1ccco1 (stereo unspecified),4.1*,-1.1,-0.7,0.2,4.2
O=C1CCC[C@H]2C[C@H](NCc3ccc(Cl)c(C(F)(F)F)c3)CC[C@]23CCCN13,/,-0.6,-1.4,/,0.1
COc1ccccc1C(=O)N/N=C(\C)CC(=O)Nc1ccc(Nc2ccccc2)cc1,-0.2,3.9,-0.6,1.3,4.7
